# Measurements as given in PubChem BioAssay.
# Where “and” joins values, the source holds several entries; their conditions need not be identical. Equal entries are not always repeated. For some assays here: Results with a measured potency or affinity are listed apart. Calls of active or inactive are those of the source.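 How the source made its calls, unless noted: active means compounds whose cell count with miR-34 switched on is under 0.7 times the count with it off; inactive means the rest.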
# Key:
# [1] = differential killing of epithelial or mesenchymal cells, primary screen, imaging, PC-3E GFP, TEM4-18 mCherry, co-culture (AID 1345086;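 active means compounds killing one labelled cell type while sparing the other, by normalised counts and ratio limits, not self-fluorescent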;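 on all read-outs here: cells exposed to compound for 72 h before imaging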;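 on red/green cell ratio (normalised): normalised mesenchymal count divided by normalised epithelial count so high means epithelial killing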); settings: imaging cell counts, at 1 µM; for red/green cell ratio (normalised): actives lie on both sides, counts scaled to control wells, 1 = unselective
# [2] = sensitizers of A549 cells to miR-34 induction, primary screen, imaging, A549 dox-inducible miR-34, nuclei and caspase counts (AID 1347080); settings: A549 miR-34 inducible, Hoechst nuclei count, 48 h
# [3] = polyglutamine-triggered caspase-3 activation inhibitors, cell-based (AID 1583); settings: polyglutamine-induced caspase-3 activation, cell assay; stronger effect = higher value;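 tested at 10 µM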
# [4] = suppressors of polyQ aggregation in yeast, 75Q-TubU reporter (AID 1593); settings: Yeast 75Q polyglutamine aggregation reporter
# [5] = rescue of polyQ-huntingtin neuronal dysfunction in worms, whole organism, C. elegans mechanosensory neurons, N-terminal huntingtin (AID 1599); settings: touch response, stronger effect = higher value
# [6] = inhibitors of mitochondrial cytochrome c release, biochemical, purified mitochondria (AID 1603); settings: stronger effect = lower value;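 further: mouse liver mitochondria challenged with calcium chloride; signal normalized to the plate average as 100%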
# [7] = inhibitors of polyQ protein aggregation (AID 1604); settings: polyglutamine-induced protein aggregation inhibition assay; stronger effect = higher value; tested at 2.5 µM
# [8] = enhancers of glutamate uptake in motor neurons, MN-1 cell line (AID 1612); settings: MN-1 motor neuron cells, stronger effect = higher value;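 further: tested at 1 µM final; 0% = mean of DMSO vehicle wells on each plate; positive means more glutamate uptake than control and negative means less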
# [9] = reducers of polyQ inclusions in PC12 cells, cell-based, NGF-treated PC12, GFPQ80 (AID 1614); settings: PC12 NGF-treated GFP-polyQ80 inclusion reduction;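 further: lower means fewer inclusions and 0 means no inclusions at all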
# [10] = suppressors of polyglutamine aggregation in yeast, 75Q-TubH (AID 1616); settings: S. cerevisiae 75Q-TubH polyglutamine aggregation suppression; stronger effect = higher value
# [11] = circadian clock period modulators, cell-based, LOPAC library, luminescence reporter (AID 2774; call rule not given here;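 further: values are relative to mean of DMSO wells on each plate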); settings: circadian reporter cells, at 7 µM, actives lie on both sides
# [12] = liver-stage malaria parasite growth inhibition, primary screen, cell-based, HepG2, luciferase luminescence, HepG2 viability (AID 624349; in the data active means parasite load remaining mostly below about 12%, no sharp cut-off; inactive means mostly above about 10%;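 further: 100% = mean of DMSO negative control wells on the same plate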); settings: P. berghei liver stage in HepG2, luciferase luminescence, concentration not given here; parasite load remaining: stronger effect = lower value; viability: measured here: HepG2 viability without parasites
# [13] = system: Hepatitis C virus NS3 helicase; experiment: HCV NS3 helicase inhibitors, primary screen, biochemical, fluorescence polarization, LOPAC1280 library (AID 687035; in the data active means inhibition above about 37%); settings: Purified HCV NS3 helicase, Cy5-dT15 ssDNA binding fluorescence polarization; stronger effect = higher value; concentration not given here
# [14] = Cy5 fluorescence quenching or enhancement artefacts, artefact control for HCV NS3 helicase inhibitor project, biochemical, LOPAC1280 (AID 687037; call rule not given here); settings: Cy5-DNA-NS3h complex fluorescence interference counterscreen
# [15] = phospholipid biosynthesis inhibitors in animal cells, primary screen, cell-based, LOPAC library, screen 4 (AID 1347384; call rule not given here); settings: phospholipid biosynthesis inhibition screen, at 10 µM
# [16] = viability rescue of complex I mutant cybrids, primary screen, cell-based, galactose medium, ATP luminescence (AID 1645843;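 active means z-score of at least 1.8 in each of two replicates, scored against plate mean and spread of sample wells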;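 further: positive z means more ATP and so rescue of galactose-driven cybrid death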); settings: complex I mutant cybrid cells, 72 h, stronger effect = higher value
# [17] = target: Mitogen-activated protein kinase 7 (Homo sapiens) (UniProt Q13164); experiment: ERK5 transactivation activators in reporter cells, primary screen, cell-based, HTS (AID 1508626;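 active means luciferase signal above three times the same-plate solvent-only control wells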;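 further: luciferase driven by Gal4-ERK5 fusion binding five Gal4 sites before minimal TATA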); settings: HeLa Gal4-ERK5 transactivation, 18 h, at 5 µM, stronger effect = higher value
# [18] = survival rescue of mitochondrial mutant cells in low glucose, primary screen, MELAS cybrids, Rieske KO mouse fibroblasts, CellTiter-Glo (AID 1508586;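 active means mean z-score across replicates of 1.96 or higher in either the MELAS or the Rieske mutant cell line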;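 further: z relative to plate mean and SD of compound and empty wells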)
# [19] = target: NAD(+) hydrolase SARM1 (Homo sapiens) (UniProt Q6SZW1); experiment: SARM1 TIR NADase inhibitors, cell lysate, NAD-Glo luminescence (AID 1508614;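 active means compound whose remaining NAD level is above about 45 nM, limit read from the data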); settings: SAM-TIR HEK293T lysate NADase, at 1 µM, stronger effect = higher value
# [20] = hESC survival regulators, cell-based (AID 493140; call rule not given here;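 further: cells exposed to compounds for four days before counting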); settings: human embryonic stem cell survival screen; stronger effect = higher value
# [21] = measured here: epithelial PC-3E GFP cell survival
# [22] = measured here: mesenchymal TEM4-18 mCherry cell survival
# [23] = stronger effect = lower value, cell number ratio, induced over uninduced
# [24] = measured here: relative caspase fold change +Dox/-Dox
# [25] = measured here: total cells with miR-34 induction, stronger effect = lower value
# [26] = measured here: total cells without miR-34 induction
# [27] = MELAS cybrid survival, CellTiter-Glo 48 h, stronger effect = higher value
# [28] = Rieske KO mouse fibroblast survival, CellTiter-Glo 72 h
# Sequence of Mitogen-activated protein kinase 7 (Homo sapiens) (Q13164 whole entry, looked up, the tested form may be a part): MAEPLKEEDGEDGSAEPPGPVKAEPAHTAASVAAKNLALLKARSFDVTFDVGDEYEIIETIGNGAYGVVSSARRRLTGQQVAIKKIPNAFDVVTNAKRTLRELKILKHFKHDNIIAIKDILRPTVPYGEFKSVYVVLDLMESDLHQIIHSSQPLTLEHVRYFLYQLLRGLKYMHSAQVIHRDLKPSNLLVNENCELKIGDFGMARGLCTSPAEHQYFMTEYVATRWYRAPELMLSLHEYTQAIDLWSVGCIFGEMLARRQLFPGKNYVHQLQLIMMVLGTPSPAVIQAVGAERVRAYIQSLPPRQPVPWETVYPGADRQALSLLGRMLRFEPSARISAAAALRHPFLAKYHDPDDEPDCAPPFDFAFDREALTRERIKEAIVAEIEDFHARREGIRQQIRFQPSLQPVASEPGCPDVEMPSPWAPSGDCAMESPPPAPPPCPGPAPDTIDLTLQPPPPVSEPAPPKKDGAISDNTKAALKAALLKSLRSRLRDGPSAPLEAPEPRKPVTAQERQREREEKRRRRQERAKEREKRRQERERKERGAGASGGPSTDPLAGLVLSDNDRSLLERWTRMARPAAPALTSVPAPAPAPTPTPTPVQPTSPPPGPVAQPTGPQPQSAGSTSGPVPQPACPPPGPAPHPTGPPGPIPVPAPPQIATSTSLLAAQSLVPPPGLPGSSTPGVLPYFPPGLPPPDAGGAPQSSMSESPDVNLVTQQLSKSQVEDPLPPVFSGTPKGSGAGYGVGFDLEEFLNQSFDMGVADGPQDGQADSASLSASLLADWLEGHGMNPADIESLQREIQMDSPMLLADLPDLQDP
# Sequence of NAD(+) hydrolase SARM1 (Homo sapiens) (Q6SZW1 whole entry, looked up): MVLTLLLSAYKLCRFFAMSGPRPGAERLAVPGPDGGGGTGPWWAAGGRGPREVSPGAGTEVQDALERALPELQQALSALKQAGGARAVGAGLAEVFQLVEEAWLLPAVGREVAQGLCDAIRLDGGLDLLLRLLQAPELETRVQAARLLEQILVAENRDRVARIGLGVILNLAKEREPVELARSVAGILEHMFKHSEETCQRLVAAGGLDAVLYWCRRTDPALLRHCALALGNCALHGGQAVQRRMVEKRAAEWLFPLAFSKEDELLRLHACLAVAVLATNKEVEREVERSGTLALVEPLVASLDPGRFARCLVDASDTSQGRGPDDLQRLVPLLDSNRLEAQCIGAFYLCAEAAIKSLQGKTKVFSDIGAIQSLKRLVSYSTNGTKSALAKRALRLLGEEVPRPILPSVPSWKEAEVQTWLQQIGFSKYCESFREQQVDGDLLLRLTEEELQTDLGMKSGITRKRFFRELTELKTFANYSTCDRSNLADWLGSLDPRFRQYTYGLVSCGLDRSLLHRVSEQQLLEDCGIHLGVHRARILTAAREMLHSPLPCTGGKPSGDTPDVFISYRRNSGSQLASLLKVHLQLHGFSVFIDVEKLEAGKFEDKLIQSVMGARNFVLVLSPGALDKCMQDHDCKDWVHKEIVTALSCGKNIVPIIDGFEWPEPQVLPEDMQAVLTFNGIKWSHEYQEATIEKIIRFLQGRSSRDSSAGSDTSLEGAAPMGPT
smiles,measurement,setting,value
CC(C)OC(=O)CCC/C=C\C[C@@H]1[C@@H](/C=C/C(O)COc2cccc(C(F)(F)F)c2)[C@H](O)C[C@@H]1O (stereo partly specified),red/green cell ratio (normalised),[1],0.87 (inactive)
same,normalised cell number,[1]; [21],1.24
same,normalised cell number,[1]; [22],1.08
same,fold change,[2]; [23],0.865 (inactive)
same,fold change,[2]; [24],1.12
same,cell count,[2]; [25],8710
same,cell count,[2]; [26],10100
CC1(C)O[C@@H]2CC3C4CCC5=CC(=O)C=C[C@]5(C)C4[C@@H](O)C[C@]3(C)[C@]2(C(=O)CO)O1 (stereo partly specified),red/green cell ratio (normalised),[1],0.93 (inactive)
same,normalised cell number,[1]; [21],1.22
same,normalised cell number,[1]; [22],1.14
same,fold change,[2]; [23],0.861 (inactive)
same,fold change,[2]; [24],1.01
same,cell count,[2]; [25],5940
same,cell count,[2]; [26],6900
COc1c(O)cc2c(c1O)[C@H]1O[C@H](CO)[C@@H](O)[C@H](O)[C@@H]1OC2=O,red/green cell ratio (normalised),[1],0.9 (inactive)
same,normalised cell number,[1]; [21],1.23
same,normalised cell number,[1]; [22],1.11
same,fold change,[2]; [23],0.894 (inactive)
same,fold change,[2]; [24],0.886
same,cell count,[2]; [25],8900
same,cell count,[2]; [26],9950
CSCC[C@H](NC(=O)[C@H](Cc1c[nH]c2ccccc12)NC(=O)[C@H](C)NC(=O)OC(C)(C)C)C(=O)N[C@@H](CC(=O)O)C(=O)N[C@@H](Cc1ccccc1)C(N)=O,red/green cell ratio (normalised),[1],0.98 (inactive)
same,normalised cell number,[1]; [21],1.15
same,normalised cell number,[1]; [22],1.13
same,fold change,[2]; [23],0.979 (inactive)
same,fold change,[2]; [24],0.82
same,cell count,[2]; [25],9410
same,cell count,[2]; [26],9610
CC(C)(O)c1ccccc1CC[C@@H](SC1(CC(=O)O)CC1)c1cccc(/C=C/c2ccc3ccc(Cl)cc3n2)c1,red/green cell ratio (normalised),[1],1.02 (inactive)
same,normalised cell number,[1]; [21],1.13
same,normalised cell number,[1]; [22],1.16
same,fold change,[2]; [23],0.955 (inactive)
same,fold change,[2]; [24],0.641
same,cell count,[2]; [25],9020
same,cell count,[2]; [26],9450
CO/N=C(/C(=O)NC1C(=O)N2C(C(=O)O)=C(CSc3nnnn3C)CSC12)c1csc(N)n1 (stereo unspecified),red/green cell ratio (normalised),[1],0.91 (inactive)
same,normalised cell number,[1]; [21],1.17
same,normalised cell number,[1]; [22],1.06
same,fold change,[2]; [23],0.936 (inactive)
same,fold change,[2]; [24],0.695
same,cell count,[2]; [25],9050
same,cell count,[2]; [26],9680
O=C(O)C1CCCNC1 (stereo unspecified),inhibition,[3],28%
same,score,[4],2.59
same,rescue above control,[5],-9.05
same,cytochrome c release ratio,[6],1.08
same,inhibition of aggregation,[7],41.5%
same,glutamate uptake change,[8],-1.16%
same,inclusion score,[9],2
same,aggregation suppression score,[10],1.59
same,period change,[11],0.19 h (inactive)
same,parasite load remaining,[12],89.7% (inactive)
same,viability,[12],95.9%
same,inhibition,[13],0% (inactive)
same,fluorescence ratio (interference),[14],0.9 (inactive)
same,red/green cell ratio (normalised),[1],0.84 (inactive)
same,normalised cell number,[1]; [21],1.28
same,normalised cell number,[1]; [22],1.08
same,fold change,[2]; [23],0.976 (inactive) and 0.953 (inactive)
same,fold change,[2]; [24],1.22 and 0.942
same,cell count,[2]; [25],9840 and 8650
same,cell count,[2]; [26],10100 and 9080
same,outcome,[15],inactive
same,z-score,[16],0.695 (inactive)
CCCCC[C@H](CC(=O)NO)C(=O)N[C@H](C(=O)N1CCC[C@H]1CO)C(C)C,inhibition,[3],-22.9%
same,score,[4],1.1
same,rescue above control,[5],7.47
same,cytochrome c release ratio,[6],0.78
same,inhibition of aggregation,[7],14.3%
same,glutamate uptake change,[8],9.77%
same,inclusion score,[9],2
same,aggregation suppression score,[10],1.26
same,period change,[11],-0.03 h (inactive)
same,inhibition,[13],0% (inactive)
same,fluorescence ratio (interference),[14],1.1 (inactive)
same,red/green cell ratio (normalised),[1],0.91 (inactive)
same,normalised cell number,[1]; [21],1.02
same,normalised cell number,[1]; [22],0.93
same,fold change,[2]; [23],2.17 (inactive)
same,fold change,[2]; [24],1.05
same,cell count,[2]; [25],6800
same,cell count,[2]; [26],3130
same,outcome,[15],inactive
same,luciferase signal,[17],192 AU (inactive)
same,z-score,[16],2.42 (inactive)
Cc1cc(-n2c(=O)[nH]c(=O)n(C)c2=O)ccc1Oc1ccc(SC(F)(F)F)cc1,parasite load remaining,[12],24.3% (inactive)
same,viability,[12],72%
same,red/green cell ratio (normalised),[1],0.98 (inactive)
same,normalised cell number,[1]; [21],1.07
same,normalised cell number,[1]; [22],1.05
same,fold change,[2]; [23],0.875 (inactive) and 0.912 (inactive)
same,fold change,[2]; [24],1.01 and 1.07
same,cell count,[2]; [25],7860 and 10300
same,cell count,[2]; [26],8980 and 11300
same,z-score,[18]; [27],-0.0992 (inactive) and -0.247 (inactive) and 0.135 (inactive)
same,z-score,[18]; [28],-0.203 and -0.144 and -0.234
same,remaining NAD,[19],10 nM (inactive)
same,luciferase signal,[17],136 AU (inactive)
same,z-score,[16],0.65 (inactive)
O=[N+]([O-])O[C@@H]1CO[C@H]2[C@@H]1OC[C@@H]2O,parasite load remaining,[12],73.3% (inactive)
same,viability,[12],93.9%
same,red/green cell ratio (normalised),[1],1.19 (inactive)
same,normalised cell number,[1]; [21],1.15
same,normalised cell number,[1]; [22],1.37
same,fold change,[2]; [23],0.933 (inactive)
same,fold change,[2]; [24],3.92
same,cell count,[2]; [25],12300
same,cell count,[2]; [26],13200
same,z-score,[18]; [27],-0.228 (inactive)
same,z-score,[18]; [28],0.0347
same,remaining NAD,[19],12 nM (inactive)
same,luciferase signal,[17],52 AU (inactive)
CC(=O)c1ccc(S(=O)(=O)NC(=O)NC2CCCCC2)cc1,period change,[11],-0.09 h (inactive)
same,survival,[20],14 (inactive)
same,parasite load remaining,[12],38.7% (inactive) and 91.1% (inactive) and 69.3% (inactive)
same,viability,[12],49.8% and 90.7% and 105%
same,inhibition,[13],-2% (inactive)
same,fluorescence ratio (interference),[14],1 (inactive)
same,red/green cell ratio (normalised),[1],0.86 (inactive)
same,normalised cell number,[1]; [21],0.99
same,normalised cell number,[1]; [22],0.85
same,fold change,[2]; [23],1.04 (inactive) and 0.892 (inactive) and 0.85 (inactive)
same,fold change,[2]; [24],2.43 and 1.31 and 5.06
same,cell count,[2]; [25],10800 and 8720 and 11600
same,cell count,[2]; [26],10400 and 9780 and 13600
same,outcome,[15],inactive
same,z-score,[18]; [27],0.0376 (inactive)
same,z-score,[18]; [28],-0.115
same,remaining NAD,[19],10 nM (inactive)
same,luciferase signal,[17],44 AU (inactive)
same,z-score,[16],0.71 (inactive)
